Screening data: PubChem BioAssay, National Center for Advancing Translational Sciences (NCATS)
Pf growth 48h: P. falciparum growth inhibition at 48 hours (one generation) | P. falciparum luciferase growth in erythrocytes, 48 h | Potency, µM (series often up to 28.7 µM), usual class: inhibitors | actives 5.9% (n = 310,000) | AID 504832
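Here the parasites carry a stable luciferase gene and grow inside erythrocytes in Albumax-based RPMI medium with compound for one erythrocytic cycle. Activity is scored as loss of luminescent signal.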
CHX counter-1: counter-screen for Shiga toxin inhibitors: cycloheximide protein synthesis inhibition; cell reporter, cycloheximide protein synthesis inhibition counterscreen; max response, %; actives 12% (n = 300,000); in the data active means max response mostly above about 13%, no sharp cut-off; inactive means mostly below about 14%; further: read at 38.3 µM for the half of the compounds with a filed dose
HCV inhibitor: HCV inhibition; Huh7.5.1 HCVcc-Cre infection, luciferase reporter, 44 h; Potency, µM (top dose mostly 41.8 µM), most hits filed as inhibitors; actives 3.4% (n = 340,000); AID 651820
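Cells seeded at 1,000/well and cultured 4 h, then compounds added followed by HCVcc-Cre virus (~0.5 moi). After 44 h further culture, luciferase substrate was added, plates held 15 min at room temperature, and luminescence read for 15 sec.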
Shiga inhibitor: blocks Shiga toxin action in Vero cells; Vero cells, Shiga toxin protein synthesis inhibition reporter; inhibition, % at 38.7 µM; actives 9.2% (n = 290,000); AID 2315; in the data active means inhibition mostly above about 28%, no sharp cut-off; inactive means mostly below about 43%
Pf growth 96h: inhibits malaria parasite growth, 96 h; P. falciparum luciferase reporter growth, 96 h; Potency, µM (series often up to 28.7 µM), usual class: inhibitors; actives 6.9% (n = 320,000)
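Parasite growth measured via integrated firefly luciferase reporter in P. falciparum. Infected erythrocytes at 2% hematocrit, 0.05% parasitemia final were treated 96 hours at 37 C under 5% CO2, and luminescence was read.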
HCMV antiviral: blocks human cytomegalovirus replication; HFF cells, HCMV-luciferase reporter, 72 h; active compounds read low; activity change, negative = inhibition, % at 57.5 µM; actives 4.5% (n = 410,000); in the data active means activity change below about -60%; inconclusive means no clear call, values can overlap the other calls; inactive means above about -39%
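Screen run at 2 compound doses on HFFs infected with reporter HCMV, MOI 1 PFU/cell. Luciferase activity from cell lysates at 72 h post infection gave inhibition relative to buffer-only and Salinomycin wells.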
CHX counter-2: counter-screen for Shiga toxin inhibitors: cycloheximide protein synthesis block; Potency, µM (titrated, usually from 38.3 µM), actives largely listed as activators; actives 3% (n = 510); Cycloheximide counterscreen, protein synthesis reporter, Shiga toxin assay; shares compounds with Shiga inhibitor; calls by dose curve
Each line names hits and unclear results; the compound was inactive in the other large screens (follow-up assays come after a bar, where shown); ! = not active in a repeat. Rows were chosen to be rich in hits. Some 21% of all compounds tested hit in one or more screens of this group. Unless noted, the call rests on the fitted dose curve; in most records, active means well fitted inhibition curve with a large enough effect; inconclusive means small, poorly fitted or top-dose-only effect, or another doubt; inactive means no such curve, though single readings can be large or run the other way.

COc1ccc(CN2CCN(Cc3ccc(C(F)(F)F)cc3)CC2)cc1	Pf growth 48h inconclusive, HCV inhibitor inconclusive, Pf growth 96h inconclusive
Cc1c(C(=O)N2CCc3ccccc32)cnn1C	Shiga inhibitor 49 | CHX counter-2 inactive
S=C(NCc1ccccc1Cl)Nc1ccccc1Cl	Pf growth 48h inconclusive
CC(=O)/C(C#N)=C1\NC(=O)C(Cc2ccc(C)c(C)c2)S1 (stereo not given)	Shiga inhibitor 34, Pf growth 96h inconclusive, HCMV antiviral -95 | CHX counter-2 inactive
COc1ccc(OC)c2sc(NC(=O)c3ccc(S(=O)(=O)N(C)C)cc3)nc12	HCV inhibitor inconclusive, Pf growth 96h inconclusive (no result: Pf growth 48h)
CC(=O)c1ccc(NC(=O)c2c3c(nc4ccccc24)C(=O)N(C2CCCCC2)C3)cc1	none (no result: Pf growth 48h, CHX counter-1, HCV inhibitor, Shiga inhibitor, Pf growth 96h)
CN(C)c1ccc(C(=O)NCc2ccc3c(c2)CCO3)cc1	Shiga inhibitor 55 | CHX counter-2 inactive
CC(C1CC1)N(Cc1ccccc1)C(=O)NC(=O)c1ccccc1 (stereo not given)	none
CCCCn1c(SCC(=O)c2ccccc2)nc2c1c(=O)[nH]c(=O)n2C	Shiga inhibitor 16 | CHX counter-2 inactive
CSc1nc2ccc(N3C(=O)C4CCCCC4C3=O)cc2s1 (stereo not given)	Shiga inhibitor 38 (no result: HCV inhibitor) | CHX counter-2 inconclusive
NS(=O)(=O)c1ccc(NC(=O)C(=O)NCCC(=O)O)cc1	none
CCOC(=O)c1c(S(=O)(=O)N2CCCC(C(=O)N3CCN(c4cccc(C)c4C)CC3)C2)c(C)n(C)c1C (stereo not given)	none (no result: Pf growth 48h, CHX counter-1, HCV inhibitor, Shiga inhibitor, Pf growth 96h)
C=CCON1C(=O)C(=O)N(OCC=C)[C@H]2CCCC[C@H]21	none
Cc1ccc(O)c([C@H](CCN(C(C)C)C(C)C)c2ccccc2)c1	Pf growth 48h 1.7µM, Shiga inhibitor 48! | CHX counter-2 inactive
O=C(OCc1ccc(Br)cc1)c1ccncc1	none
CC(=O)c1ccc(N2CCN(S(=O)(=O)c3ccc4c(c3)CC(C)N4C(C)=O)CC2)cc1 (stereo not given)	Pf growth 48h inconclusive, HCV inhibitor 6.3µM, Shiga inhibitor 34, Pf growth 96h inconclusive | CHX counter-2 inactive
CCN(CC)CCCNC(=O)c1sc2nc3n(c(=O)c2c1C)CCCCC3	none (no result: Pf growth 48h, CHX counter-1, HCV inhibitor, Shiga inhibitor, Pf growth 96h)
COc1ccccc1N1CCN(C(=O)c2ccc(C(C)(C)C)cc2)CC1	Pf growth 48h inconclusive (no result: Pf growth 96h)
Cc1ccn(CCSCC(=O)O)n1	none
CCCOc1ccccc1C(=O)N(Cc1ccc(C)o1)C1CCS(=O)(=O)C1 (stereo not given)	none
CC1(C)Cc2c(cnn2-c2ccccc2)C(NC(=O)CCN2CCCCO2)C1 (stereo not given)	Shiga inhibitor 26, Pf growth 96h inconclusive | CHX counter-2 inactive
COC(=O)c1ccc(OCC2c3cc(OC)c(OC)cc3CCN2C(=O)c2cccc(C)c2)cc1 (stereo not given)	none (no result: Pf growth 48h, CHX counter-1, HCV inhibitor, Shiga inhibitor, Pf growth 96h)
Cc1ccc(CSc2nnc([C@@H](N)C(C)C)o2)cc1	none (no result: Pf growth 48h, CHX counter-1, HCV inhibitor, Shiga inhibitor, Pf growth 96h)
CCOc1cc(/C=N/NC(=O)c2nn(C)cc2Br)ccc1OCc1ccccc1	HCV inhibitor inconclusive, Pf growth 96h inconclusive
O=C(Cc1ccccc1)c1c[nH]c(C(=O)O)c1	Pf growth 96h inconclusive
CCOC(=O)c1cnc2c(-c3cccc(Br)c3)cnn2c1C	Shiga inhibitor active | CHX counter-2 2.8µM
O=C/C=C/c1ccccc1	Shiga inhibitor 64 | CHX counter-2 inconclusive
COc1ccccc1NC(=O)c1ccc(COc2ccc3c(c2)CCC3)cc1	Pf growth 96h inconclusive
CCOc1ccc(C=NNC(=O)c2cccc3ccccc23)cc1OCC	HCV inhibitor inconclusive (no result: Pf growth 48h, CHX counter-1, Shiga inhibitor, Pf growth 96h)
O=C(O)c1cc(S(=O)(=O)Nc2ccc(OCc3ccccc3)cc2)ccc1Br	Shiga inhibitor 40 | CHX counter-2 inconclusive
CCc1ccc(-c2cc(C(=O)N/N=C/c3ccco3)[nH]n2)cc1	HCMV antiviral inconclusive
O=C(NCc1ccncc1)C(=O)NCC1OCCN1S(=O)(=O)c1ccc(F)cc1 (stereo not given)	Shiga inhibitor 31 | CHX counter-2 inactive
COc1ccc(CC(=O)NC(C)c2nnc(SCC(=O)Nc3nc(C)cs3)n2C)cc1 (stereo not given)	Shiga inhibitor 30 | CHX counter-2 inactive
COc1nc2ccccc2c(=O)n1-c1ccc(C)cc1	Shiga inhibitor 19 | CHX counter-2 inactive
O=C(Nc1nnc([C@@H]2C[C@H](O)[C@@H](CO)O2)s1)Nc1cccc2c1CCCC2	none (no result: Pf growth 48h, CHX counter-1, HCV inhibitor, Shiga inhibitor, Pf growth 96h)
COC(=O)CNC(=O)COC(=O)/C=C/c1ccc(F)cc1	none
CSc1ccc(/C=C/C(=O)N2CCN(c3ccccn3)CC2)cc1	Shiga inhibitor 32 (no result: HCMV antiviral) | CHX counter-2 inactive
CCCOP(=O)(OCCC)c1nc(-c2ccccc2)oc1NCc1ccccc1	Pf growth 48h 5.9µM, HCV inhibitor inconclusive, Shiga inhibitor 20, Pf growth 96h 3.7µM, HCMV antiviral inconclusive | CHX counter-2 inactive
COc1ccc(C(=O)C=Cc2ccc3c(c2)OCO3)cc1OC	none (no result: Pf growth 48h, CHX counter-1, HCV inhibitor, Shiga inhibitor, Pf growth 96h)
O=C(NCCCN1CCCC1)c1ccc2c(c1)N(Cc1ccccc1F)C(=O)c1ccccc1S2=O (stereo not given)	Pf growth 48h inconclusive
Cc1ccc(C(CC(=O)NCc2ccco2)c2ccc(OC(C)C)cc2)cc1 (stereo not given)	Shiga inhibitor 42 (no result: Pf growth 48h, Pf growth 96h) | CHX counter-2 inactive
COc1ccccc1CNC(=O)CN1C(=O)NC2(CCCCCCC2)C1=O	none (no result: Pf growth 48h, CHX counter-1, Shiga inhibitor, Pf growth 96h)
COc1ccc(NC(=O)c2c(Cl)n(C)c3ccccc23)cc1	HCV inhibitor inconclusive, Shiga inhibitor 40 | CHX counter-2 13µM
COc1cc(C2Nc3ccc4ncccc4c3C3=C2C(=O)CCC3)cc(OC)c1O (stereo not given)	HCV inhibitor inconclusive
CCOC(=O)c1[nH]c2ccc(OC)cc2c1NC(=O)C(C)N1CCC2(CC1)OCCO2 (stereo not given)	Pf growth 48h inconclusive, Shiga inhibitor 49 (no result: HCV inhibitor, HCMV antiviral) | CHX counter-2 inactive
CC(C)Oc1ccc(CN2CCCC(CO)(Cc3ccc(F)cc3)C2)cc1 (stereo not given)	Pf growth 48h inconclusive, HCV inhibitor inconclusive
CCN1CCN(Cc2nnc(-c3ccc(C)cc3)o2)CC1	Shiga inhibitor 43 | CHX counter-2 inactive
CCCNC(=O)c1ccc2snnc2c1	Shiga inhibitor 29, Pf growth 96h inconclusive | CHX counter-2 inactive
